The values that follow come from a collection of fitness landscapes (doi:10.1126/science.1257360).

Whole data set: some 140,000 sequences, median “enrichment ratio after two sorts for PhoP signalling” near 0, cut for the highest 2% near 11. Many of the other results were omitted from the sample, so the highest values are more common in it than they were. Bounds are passed on as bounds.

To fix the notation:
B1: PhoQ; a variant is named by its letters at X, in order, P23837 (parent)
chain: MKKLLRLFFPLSLRVRFLLATAAVVLVLSLAYGMVALIGYSVSFDKTTFRLLRGESNLFYTLAKWENNKLHVELPENIDKQSPTMTLIYDENGQLLWAQRDVPWLMKMIQPDWLKSNGFHEIEADVNDTSLLLSGDHSIQQQLQEVREDDDDAEMTHSVAVNVYPATSRMPKLTIVVVDTIPVELKSSYMVWSWFIYVLSANLLLVIPLLWVAAWWSLRPIEALAKEVRELEEHNRELLNPATTRELTSLVRNLNRLLKSERERYDKYRTTLTDLTHSLKTPLXXLQXXLRSLRSEKMSVSDAEPVMLEQISRISQQIGYYLHRASMRGGTLLSRELHPVAPLLDNLTSALNKVYQRKGVNISLDISPEISFVGEQNDFVEVMGNVLDNACKYCLEFVEISARQTDEHLYIVVEDDGPGIPLSKREVIFDRGQRVDTLRPGQGVGLAVAREITEQYEGKIVAGESMLGGARMEVIFGRQHSAPKDE

Variants of B1 are the subject of the test. The test can be described thus: enrichment ratio after two sorts for PhoP signalling (ratio (wild type AVST 3.29)); higher = more functional. The settings on record: with PhoP (E. coli).
As for NEMV, the enrichment ratio is 14.8.

As to NEMD, the enrichment ratio was ≤ 0.25. The value for NEMS was ≤ 0.25. The value for THMV was 8.19; that for SHMI was 5.85; that for DIIV was ≤ 0.25.

Consider DPWI, for which the enrichment ratio is ≤ 0.25. The same measure for ARSS: 0.56; for QLGI: ≤ 0.25.

In the case of HQLC, the enrichment ratio was ≤ 0.25. The value for HNDG was ≤ 0.25; that for HGKL was ≤ 0.25.

Regarding MKLC, the enrichment ratio was ≤ 0.25. Regarding SALC, the enrichment ratio is 12. The value for AILC was 7.86; that for AYLC was 0.263.

On to IILC, for which the enrichment ratio was ≤ 0.25. As to HKLC, the enrichment ratio is ≤ 0.25. The same measure for YYLC: ≤ 0.25; for YTLC: 11.3. The value for KQLC was ≤ 0.25; that for ATLC was 13.2; that for FTLC was 6.55.

For the variant TKLC, the enrichment ratio is 19.8. Take KVHY: the enrichment ratio is ≤ 0.25. As to RTKV, the enrichment ratio is ≤ 0.25. Turning to APDH, the enrichment ratio is ≤ 0.25.

For RGMG, the enrichment ratio is ≤ 0.25.

For KYLC, the enrichment ratio is ≤ 0.25. The same measure for DFLC: ≤ 0.25. Take SCLC: the enrichment ratio worked out at 12.4. The same measure for TDLC: 11.7; for SGLC: 20.7; for SPLC: ≤ 0.25. The same measure for KDLC: ≤ 0.25; for STLC: 13.2; for ADLC: 3.37. As to LWLC, the enrichment ratio was ≤ 0.25. SGNS: the enrichment ratio was ≤ 0.25. The value for SWLC was ≤ 0.25; that for HWIF was ≤ 0.25; that for MFWN was ≤ 0.25. With AMSS, the enrichment ratio stood at 9.96. The value for WMWY was ≤ 0.25; that for TPLC was ≤ 0.25. As to SELC, the enrichment ratio was 20.4. The value for TTLC was 14.4.

For LTLC, the enrichment ratio is ≤ 0.25. The same measure for SLLC: 7.49; for GTLC: 10. SKTC: the enrichment ratio is 11.1.

SKKC: the enrichment ratio is ≤ 0.25. The value for SKLC was 12.6; that for SRLC was ≤ 0.25. The value for SFLC was 4.52; that for SNLC was 11.3. The same measure for VGMT: ≤ 0.25. In the case of NFAS, the enrichment ratio was ≤ 0.25. Consider AWLG, for which the enrichment ratio was ≤ 0.25. With PRVI, the enrichment ratio was ≤ 0.25. In the case of THYW, the enrichment ratio was ≤ 0.25. For the variant ELGT, the enrichment ratio is ≤ 0.25.

For the variant FGYD, the enrichment ratio was ≤ 0.25.

On to EVSM, for which the enrichment ratio was determined as 7.73. The value for SNGM was 15.3; that for SNGD was ≤ 0.25. The value for SNGS was 9.33; that for SNNM was 13.1; that for STNM was 11.4. The value for SQNM was 1.65. In the case of SNNY, the enrichment ratio amounted to 8.91. The value for SNRM was ≤ 0.25; that for SRGY was ≤ 0.25.

Consider YTNM, for which the enrichment ratio is ≤ 0.25.

Consider SNGY, for which the enrichment ratio came to 12.6. The same measure for SLNM: ≤ 0.25; for RSCE: ≤ 0.25; for QIIS: ≤ 0.25. The same measure for TQLR: 2.23; for LNRD: 0.657. The value for EFTP was ≤ 0.25.

As for NIED, the enrichment ratio is ≤ 0.25. The value for HGTL was 6.22. The value for SDCM was 17.2.

As for SVCE, the enrichment ratio was 2.84. The value for SVCM was 14.2. The same measure for SVCK: 9.8.

For SECM, the enrichment ratio was 38.2. The same measure for SPCM: ≤ 0.25; for FDCM: ≤ 0.25; for MTCK: ≤ 0.25. The same measure for SYCM: ≤ 0.25; for SRCM: 9.77. The value for MHCM was ≤ 0.25; that for MTCM was 12.2; that for KPWY was ≤ 0.25.

Consider TYSW, for which the enrichment ratio is ≤ 0.25. For HHAG, the enrichment ratio is ≤ 0.25. The same measure for IFAS: ≤ 0.25; for MQIG: ≤ 0.25.

For the variant STCM, the enrichment ratio was 13.3. The same measure for PLCM: ≤ 0.25. The same measure for YTCM: 11.5; for LTCM: ≤ 0.25; for TTCM: 24.5. Consider WLCM, for which the enrichment ratio was ≤ 0.25. The same measure for FTCM: 7.68; for ITCM: 1; for YHCM: ≤ 0.25. The value for NTCM was ≤ 0.25; that for SLCM was 16.9. RTCM: the enrichment ratio was ≤ 0.25. The same measure for RMAR: ≤ 0.25; for LPWH: ≤ 0.25; for KMFP: ≤ 0.25. Take IDIW: the enrichment ratio was ≤ 0.25.

As for DRHH, the enrichment ratio was ≤ 0.25. The value for ITAF was ≤ 0.25; that for YATV was ≤ 0.25; that for TAMG was 17.2. The value for YANV was ≤ 0.25; that for KATV was ≤ 0.25; that for TAVG was ≤ 0.25. The same measure for KAMN: ≤ 0.25. For the variant TANV, the enrichment ratio turned out to be 17.9.

Regarding TAVC, the enrichment ratio is 1.35.

For the variant TAMN, the enrichment ratio was 59.7. The value for NAMN was ≤ 0.25; that for KANV was ≤ 0.25. The value for TATV was 13.6.

For the variant YFEP, the enrichment ratio is ≤ 0.25. The value for NMRI was ≤ 0.25; that for YHGP was ≤ 0.25; that for TWHF was ≤ 0.25.

For LTFD, the enrichment ratio was ≤ 0.25.

As to HWNR, the enrichment ratio was ≤ 0.25. The same measure for WEAV: ≤ 0.25. The value for KAMP was ≤ 0.25; that for WWAY was ≤ 0.25; that for LLHT was ≤ 0.25.

Turning to HMSL, the enrichment ratio was ≤ 0.25. The same measure for PQVE: ≤ 0.25; for HHWE: ≤ 0.25. The value for TAQF was 14; that for LQQS was ≤ 0.25. Consider YAGF, for which the enrichment ratio is ≤ 0.25. The same measure for TAGF: 13.2; for TAMS: 7.61. The value for TAPV was ≤ 0.25; that for TAMV was 14.2. In the case of IAGF, the enrichment ratio is ≤ 0.25. The value for TAVA was ≤ 0.25; that for LQQF was ≤ 0.25. The same measure for TAHF: 10.3.

In the case of TAQS, the enrichment ratio was 14.2.
